The source made the active and inactive calls.

One test has as its target Albumin (Bos taurus) (UniProt P02769). The test is described as follows: compounds binding labelled BSA control protein – biochemical, small-molecule microarray, Alexa647 label, 635/667 nm fluorescence, artefact control for SMM control protein annotation, profiling panel (AID 1118).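 Further: score merges 667 nm emission intensity and signal-to-noise per printed compound spot.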 The note with it: BSA-A647 binding, fluorescence 635 nm, higher = more signal.
The nature of test [1]: probe aXIP binding to arrayed compounds – biochemical, NeuroSMM set, 635/667 nm fluorescence, primary screen (AID 1119).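 Further: probe is the protein aXip251-270 applied at 1 µg/mL to compound-printed slides; binding of probe to printed compounds measured as 667 nm fluorescence plus signal to noise.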 To be noted: small-molecule microarray, higher = more signal, called active from +8 up or from −8 down.
Test [2] can be described thus: probe aNOTCH3 binding on compound microarray – biochemical, small-molecule microarray, 635/667 nm fluorescence, primary screen (AID 1120).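 Further: probe is a biotin-tagged antibody raised against NOTCH3 rather than NOTCH3 protein; score merges spot fluorescence near 667 nm with spot signal to noise.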 To be noted: higher = more signal.
Test [3] is described as follows: probe aNOTCH2 binding on compound microarray – biochemical, small-molecule microarray, 635/667 nm fluorescence, primary screen (AID 1121).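 Further: score merges feature fluorescence read at 667 nm with its signal to noise.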 To be noted: higher = more signal.
Test [4] has as its target Carbonic anhydrase 2 (Homo sapiens) (UniProt P00918). In words: compounds binding carbonic anhydrase 2 – biochemical, small-molecule microarray, Alexa647-labelled CAII, profiling panel (AID 1122). The note with it: CAII-A647 binding fluorescence, higher = more signal.
Test [5] is described as follows: COS7 lysate on small-molecule microarray, probe aHis, 635 nm (AID 1123).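 Further: z-score combines 667nm fluorescence intensity with signal-to-noise per printed compound spot.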 The note with it: COS7 cell lysate, fluorescence, higher = more signal.
Test [6] can be described thus: probe aLAP1 signal on lysate-treated microarray – cell lysate, small-molecule microarray, COS7 lysate, primary screen (AID 1124).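 Further: lysate comes from COS7 cells expressing LAP1 and is applied at 0.3 µg/mL; score merges spot fluorescence near 667 nm with signal-to-noise over triplicate slides.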 The note with it: probe aLAP1, fluorescence, higher = more signal.
Another test concerns Sam68 (KHDRBS1). In words: compounds binding KHDRBS1 protein – biochemical, small-molecule microarray, 635 nm fluorescence, primary screen (AID 1125).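 Further: score merges 667 nm channel intensity with signal to noise over triplicate slides.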 To be noted: higher = more signal.
Test [7] deals with Chordin-like protein 2 (CHRDL2). In words: compounds binding chordin-like 2 – biochemical, small-molecule microarray, 635 nm fluorescence, primary screen (AID 1126).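 Further: printed compound slides probed with Chrdl2 protein at 4 µg/mL for 1 h at 4 C; score merges 667 nm emission intensity with signal to noise over three replicate slides.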 To be noted: fluorescence 635 nm, higher = more signal.
Test [8] deals with Concanavalin-A (Canavalia ensiformis) (UniProt P02866). The test is described as follows: compounds binding concanavalin A lectin – biochemical, small-molecule microarray, Alexa647 label, 635 nm, artefact control for SMM control protein annotation, primary screen (AID 1127).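 Further: z combines 667 nm emission intensity with signal-to-noise across three replicate slides.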 To be noted: ConA-A647 binding fluorescence, higher = more signal.
Sequence of Concanavalin-A (Canavalia ensiformis) (P02866 whole entry, looked up): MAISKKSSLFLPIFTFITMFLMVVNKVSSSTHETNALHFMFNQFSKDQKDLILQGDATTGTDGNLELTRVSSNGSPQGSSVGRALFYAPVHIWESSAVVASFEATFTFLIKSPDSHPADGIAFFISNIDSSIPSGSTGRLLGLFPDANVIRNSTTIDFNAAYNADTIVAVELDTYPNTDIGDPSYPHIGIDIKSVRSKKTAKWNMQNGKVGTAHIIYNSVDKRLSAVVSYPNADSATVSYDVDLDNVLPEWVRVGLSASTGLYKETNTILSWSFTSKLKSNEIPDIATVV

Sequence of Albumin (Bos taurus) (P02769 whole entry, looked up): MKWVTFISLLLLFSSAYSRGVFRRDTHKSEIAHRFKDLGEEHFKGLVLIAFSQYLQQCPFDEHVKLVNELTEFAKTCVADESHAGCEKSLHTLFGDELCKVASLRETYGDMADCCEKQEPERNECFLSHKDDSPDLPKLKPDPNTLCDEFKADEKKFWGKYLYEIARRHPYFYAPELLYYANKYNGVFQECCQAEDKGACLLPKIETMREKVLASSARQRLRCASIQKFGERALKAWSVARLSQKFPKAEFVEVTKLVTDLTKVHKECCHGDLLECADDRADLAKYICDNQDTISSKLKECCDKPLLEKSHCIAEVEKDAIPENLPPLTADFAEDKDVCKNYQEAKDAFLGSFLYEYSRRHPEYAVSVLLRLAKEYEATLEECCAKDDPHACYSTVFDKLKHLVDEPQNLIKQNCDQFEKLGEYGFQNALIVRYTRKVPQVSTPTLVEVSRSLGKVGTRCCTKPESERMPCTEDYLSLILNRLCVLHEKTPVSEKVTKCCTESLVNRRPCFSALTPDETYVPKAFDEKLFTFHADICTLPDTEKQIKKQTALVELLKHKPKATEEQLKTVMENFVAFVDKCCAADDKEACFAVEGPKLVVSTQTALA

In the case of `COCCOC(=O)N1C(=O)[C@@]2(c3cc(C#CCNC(N)=O)ccc31)[C@H](C(=O)Nc1nc3ccccc3s1)[C@H]1C(=O)O[C@H](c3ccccc3)[C@H](c3ccccc3)N1[C@@H]2c1ccc(O)cc1`, the composite z-score was -0.376 with Albumin (Bos taurus); 0.0203 in test [2]; -0.0094 in test [3]; 0.214 in [4]; 0.734 in [5]; 0.16 in [6]. The composite z-score worked out at 1.02 with Sam68 (KHDRBS1), 0.306 in test [7] and 1.1 in [8]. Moreover, the composite Z-score in test [1] was -0.263 (inactive).

On to `C=CCOC(=O)[C@H]1[C@@H]2C(=O)O[C@@H](c3ccccc3)[C@@H](c3ccccc3)N2[C@@H](c2ccc(OCCOC(=O)[C@H]3C[C@H]4C(=O)NCC(=O)N4[C@H]3c3ccc(O)cc3)cc2)[C@]12C(=O)Nc1ccccc12`, for which the composite z-score with Albumin (Bos taurus) was -0.501; in [2], 0.948; in test [3], -0.0631; in test [4], 0.6; in [5], 1.67; in [6], 0.96. The composite z-score in the test with Sam68 (KHDRBS1) came to 1.29; in test [7], 0.815; in test [8], 1.18. The composite Z-score in [1] was 1.19 (inactive).

Take `C=C(CCCC)/C(=C/C[C@@H](OC(C)=O)c1ccc(OCCO)cc1)c1cc(C(=O)OC)ccc1OC`: the composite z-score with Albumin (Bos taurus) was -0.526; in test [2], -0.0377; in [3], -0.092; in [4], 0.721; in test [5], 1.55; in test [6], 0.155. The figures for the composite z-score (with Sam68 (KHDRBS1); in [7]; in test [8]) were 1.2, -0.362 and 0.787, respectively. Further, the composite Z-score in test [1] is 0.0578 (inactive).

For `COC(=O)C1=CC(c2ccc(CO)cc2)=CC(C2CC2)N(Cc2cc3c(cc2Br)OCO3)C=C1C(=O)OC` (stereo not given), the composite z-score with Albumin (Bos taurus) is 0.861; in test [2], 0.448; in [3], 0.165; in test [4], 0.814; in test [5], 2.82; in [6] it was 1.24. The composite z-score in the test with Sam68 (KHDRBS1) turned out to be 1.31; in test [7], 0.0562; in test [8], 1.19. Also, the composite Z-score in test [1] was 2.69 (inactive).

Take `[N-]=[N+]=NCc1ccccc1[C@H]1OC(c2ccc(OCCCO)cc2)=N[C@@]1(Cc1ccccc1N=[N+]=[N-])C(N)=O`: the composite z-score was 0.884 in the test with Albumin (Bos taurus); 0.339 in test [2]; -0.229 in test [3]; 0.743 in [4]; 2.72 in test [5]; -0.182 in test [6]. Moreover, the figures for the composite z-score (in the test with Sam68 (KHDRBS1); in test [7]; in test [8]) were 1.27, -0.0265 and 1.08, respectively. For the same molecule, the composite Z-score in test [1] is 0.385 (inactive).

In the case of `C=C(COC)C(=O)CC[C@H](OC(C)=O)c1ccc(CO)o1`, the composite z-score in the test with Albumin (Bos taurus) was 0.485; in [2], -0.0328; in test [3] it was -0.14; in test [4], 0.472; in [5], -0.273; in test [6], -0.218. Besides, the results for the composite z-score (with Sam68 (KHDRBS1); in test [7]; in test [8]) were -0.893, 0.268 and 0.753, respectively. In addition, the composite Z-score in test [1] is 4.03 (inactive).

Turning to `COCCCNC(=O)[C@]1(Cc2ccccc2CN=[N+]=[N-])N=C(c2ccc(OCCCO)cc2)O[C@@H]1c1ccccc1N=[N+]=[N-]`, the composite z-score with Albumin (Bos taurus) came out at 0.835; in test [2] it was 0.805; in test [3] it was 0.188; in [4], 0.525; in test [5], 2.24; in [6], 0.152. The figures for the composite z-score (in the test with Sam68 (KHDRBS1); in [7]; in test [8]) were 1.34, -0.992 and 1.05, respectively. The composite Z-score in test [1] was -0.217 (inactive).

Turning to `C=C(COC)C(=O)CC[C@H](OC(C)=O)c1ccccc1OCCO`, the composite z-score is -1.63 with Albumin (Bos taurus); -0.0343 in test [2]; -0.115 in test [3]; 0.662 in [4]; 0.0092 in test [5]; -0.325 in test [6]. The values for the composite z-score (in the test with Sam68 (KHDRBS1); in test [7]; in test [8]) were 0.176, -0.0471 and -0.153, respectively. Moreover, the composite Z-score in test [1] was -0.743 (inactive).

For `COC(=O)[C@@]1(Cc2ccc(F)cc2)[C@H]2c3cc(C(=O)N4CCCC4)n(CCSCCO)c3C[C@H]2CN1C(=O)c1ccccc1`, the composite z-score in the test with Albumin (Bos taurus) came out at 0.855; in test [2], 0.241; in test [3], 0.231; in test [4] it was 0.839; in test [5], 3.25; in [6] it was 0.258. For the same molecule, the composite z-score was 0.644 in the test on Sam68 (KHDRBS1), -0.562 in test [7] and 0.532 in test [8]. Further, in test [1], the composite Z-score was -0.338 (inactive).

In the case of `COCCOC(=O)N1C(=O)[C@@]2(c3cc(C#CCNC(N)=O)ccc31)[C@H](c1ccc(O)cc1)N1[C@H](c3ccccc3)[C@H](c3ccccc3)OC(=O)[C@H]1[C@@H]2C(=O)N1CCc2cc(OC)c(OC)cc2C1`, the composite z-score is 0.397 with Albumin (Bos taurus); 0.0962 in [2]; -0.0928 in test [3]; 0.414 in test [4]; 0.781 in [5]; -0.0347 in [6]. The figures for the composite z-score (in the test with Sam68 (KHDRBS1); in [7]; in test [8]) were 1.21, 0.431 and 0.764, respectively. The composite Z-score in [1] was 0.443 (inactive).

In the case of `CN1C(=O)C2C=CC(C(O)c3cccs3)N(N(c3ccccc3)c3ccccc3)C2C1=O` (stereo not given), the composite z-score was 0.994 in the test with Albumin (Bos taurus); 0.17 in [2]; -0.0037 in test [3]; 0.714 in [4]; 1.69 in [5]; 0.518 in test [6]. In addition, the composite z-score is 1.02 in the test on Sam68 (KHDRBS1), -0.362 in test [7] and 0.644 in test [8]. The composite Z-score in test [1] was 0.343 (inactive).

Take `CCCCN1CC=CC23O[C@@H]4C=CCCOC(=O)C4[C@H]2C(=O)N(CCO)[C@@H]3C1=O` (stereo not given in full): the composite z-score was 0.0656 with Albumin (Bos taurus); -0.246 in test [2]; -0.109 in [3]; 0.79 in test [4]; -1.36 in test [5]; 1.94 in test [6]. The composite z-score with Sam68 (KHDRBS1) is -0.33; in [7], -0.418; in test [8], -0.0932. Besides, the composite Z-score in [1] was -0.535 (inactive).

For `CCCCCN1CC=CC23O[C@@H]4/C=C\CCCOC(=O)C4[C@H]2C(=O)N(CCO)[C@@H]3C1=O` (stereo not given in full), the composite z-score in the test with Albumin (Bos taurus) is 0.73; in test [2], -0.18; in test [3], -0.14; in [4], 0.823; in test [5], 2.17; in test [6] it was 0.657. Besides, the composite z-score worked out at 0.428 in the test with Sam68 (KHDRBS1), 0.323 in [7] and 0.433 in test [8]. In [1], the composite Z-score is 0.0463 (inactive).

On to `C=CCNC(=O)[C@H]1[C@@H]2C(=O)O[C@@H](c3ccccc3)[C@@H](c3ccccc3)N2[C@@H](c2ccc(OCCO)cc2)[C@]12C(=O)N(C(=O)OCCOC)c1ccc(C#CCC(C(=O)OC)C(=O)OC)cc12`, for which the composite z-score with Albumin (Bos taurus) was 0.738; in test [2], 0.327; in [3], 0.0654; in [4] it was 0.702; in test [5], 2.67; in test [6] it was 1.44. The composite z-score in the test with Sam68 (KHDRBS1) was determined as 1.16; in [7], 0.6; in test [8], 1.12. In addition, in test [1], the composite Z-score was 0.245 (inactive).

`COc1ccc(CCNC(=O)[C@@H]2c3ccccc3C(=O)N(C(C)C)[C@H]2c2ccc(CO)cc2)cc1`: the composite z-score with Albumin (Bos taurus) was -1.09; in test [2], -0.209; in test [3], -0.132; in test [4], 0.722; in [5] it was 1.42; in test [6], -0.362. The composite z-score in the test on Sam68 (KHDRBS1) is -0.139; in test [7], -1.87; in test [8] it was -0.574. In addition, the composite Z-score in [1] was 1.13 (inactive).

For the molecule `COC(=O)[C@@]1(Cc2ccc(F)cc2)[C@H]2c3cc(C(=O)N4CCCC4)n(Cc4ccc(C(F)(F)F)nc4)c3C[C@H]2CN1C(=O)c1ccccc1`, the composite z-score with Albumin (Bos taurus) is 1.05; in test [2], 0.522; in [3], -0.0013; in [4], 0.579; in [5], 3.01; in test [6], 0.4. Moreover, the composite z-score was 1.23 in the test on Sam68 (KHDRBS1), -1.41 in test [7] and 0.962 in [8]. Further, in [1], the composite Z-score was 0.136 (inactive).

These data come from PubChem BioAssay.
